Among all 52,000 sequences or so, about 210 (0.4%) were called active. The entries come from a sample that favours actives as a whole. A number with no mark means an inactive call.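 The calls were made as follows: active = gene whose silencing raises cell survival under the drug, median off-target-corrected z-score across its silencing RNAs 2 or more; inactive = the rest.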
test: Resistance to Poly (ADP-Ribose) Polymerase inhibitor: Gene Identification via Genome-wide siRNA Screen; conditions: mouse BRCA2 R2336H ES cells, olaparib, CellTiter-Glo viability; active compounds read high
Method in brief: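 Genome-wide siRNA screen (3 siRNAs/gene, 20 nM) in mouse ES cells carrying hypomorphic BRCA2 R2336H; olaparib 500 nM added 48 h post-transfection, CellTiter-Glo viability 72 h later. Normalized to plate-median negative control; MAD z-scores, gene median, seed-adjusted.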

Sequence | z-score
GCCAUUAAUAAUCAGUACUTT against Sh2bpsm1 | 0.686
CCUCAAUUGCAUGUGACCUTT against Itgb1bp1 | -0.642
CCAACUAUAACUCAGUCACTT against Ebf1 | 0.374
GGUAAUUUGUUUGUGGUGATT against Mtnr1b | -0.531
GCAUACAUAGCACUACAUATT against Olfr536 | -0.0396
GGAACUGCUUACGAAAUACTT against Lama4 | -0.374
GGAGCAAUGUUGUCACAACTT against Fbln1 | -0.548
GGCCAAGCUGAUCAAUAUATT against Oprd1 | -0.0592
GGCCUUCUCUGACUUUCUGTT against D430030K24Rik | 3.28 (active)
GGAAUUCAACUCAGAUAAGTT against C3 | -0.52
GCGGAUUUAGUGGCUGGCUTT against Opn5 | -2.04
GGAGUGUUUGAGAAAUACCTT against BC027342 | -0.283
GGUUUUUGAGCCAUAUCCATT against 4632404H22Rik | 0.625
GGAAAAGUCCUGUAAAAUUTT against Dmrta1 | 0.431
GGCUCAACUGUGUUAAACATT against Tnfrsf4 | 0.801
GGACCACCUAAGUUUAAGCTT against Pde6g | 2.55 (active)
GGAACAUAGUAGCAUGCCATT against Leprel2 | -0.442
CCAAUCUCUACCGUCUCCUTT against Camp | -0.0705
GCUGCAUCCGUAGAUGUUGTT against Fthfd | -0.992
GCAAAAAUUAUGCAGAGCATT against Olfr1443 | 2.55
GGAUUCUGCCUGAUCAAUGTT against 1110008F13Rik | -1.08
GGAGCCAUGACUUUUCACUTT against Sec22l1 | 0.164
GGUUCCAACAAUUGUAAAGTT against Chl1 | 2.35 (active)
GCUCUUCUCGCAUUCCUAUTT against Gpc2 | -0.68
GCUUGCAUGUACAGACAUUTT against Olfr517 | 1.3
GGUCUCCACCUCCAUAUCCTT against Slc15a3 | 0.715
GGUAUACACAUGAAAACCATT against 3110023B02Rik | 2.35

Sequence | z-score
GCCAUAUACAGGUUCAAAGTT against Msh6 | 0.613
GGAGGAGUUGCACCUCAUCTT against Pctk3 | 0.655
GCGGCAUAUGCCUACUCUUTT against Slc6a12 | -1.46 (active)
GGAUUCACGUAAGAUUGACTT against Prlpb | 1.33
GGAGAAAAGGAUGUUGUUATT against 2310005P05Rik | 2.57
GCCAGUGAGGCUACUUUCATT against Myo18a | -0.423
GGUUAAUGGGAAACUCUGCTT against Pias3 | 2.89 (active)
GGUGUCUGAAUUUGUGGCUTT against Abtb1 | 1.65
GCCUCACAACUCUUACACCTT against Ptprc | 0.888
CCAACUUCAAAACUAUCGUTT against Trp53bp1 | 1.96 (active)
GGCUGAGAUCUGAAAUUGATT against Krt2-5 | 0.59
GGAUGUUAUAAGAUUGCGUTT against Rnf170 | -0.646
GCUCCUAGGAACUUGGUUATT against Pacsin2 | 2.36 (active)
GGACUUGUCUUUGACACGCTT against Nt5c2 | 2.18
GGACCAACAUAACCUCUACTT against BC037432 | 0.0137
GCUUCCUCUACAUCCUGCUTT against Kcnk15 | 2.57 (active)
GGACAAGGAUGCAAUUAUCTT against 4833427G06Rik | -2.12
GCUACGCUAUCCAAAUUCUTT against AF529169 | -0.118
CUCUCGAACAAUCAACCACTT against Olfr315 | -0.314
CCUCAAGAGAGCUACCGCATT against 1700018C11Rik | 0.313
CCAACAAUCCGUAUCGACCTT against 4930425N13Rik | -0.139
GCAAGUAUACACCUCUCAATT against Slc6a12 | 2.24 (active)
GCAACAUGGCCCUUACCAUTT against Plcb2 | -0.797
CCGCAUGACACGACAUGUATT against BC034097 | 2.56 (active)
GGAUUCCCUAUCCCAUACCTT against Araf1 | 4.36 (active)
GGUAGAGGUUAAGACGAUCTT against C330023D02Rik | -0.997
GACCGAGUUCAAAGCGAACTT against Atp5e | -2.59

Sequence | z-score
CCCAGAACUAUUCAACACUTT against Sema4g | 1.4
CGAUGUACUGUCUCUUUUGTT against Ywhaz | 1.53
CCCACUUAUAUAUGUAGUUTT against 2410187C16Rik | -0.391
GCUAGUUGGAGCUAGAUUATT against E130320D18 | 0.013
CGAUGACAUCAGGAUUGUUTT against Gpr128 | 1.23 (active)
GGCAUAAAGUUGUUUACAGTT against 3110006P09Rik | 3.24 (active)
GGACUUUUAUUUUGUUAGCTT against Pacsin2 | 3.01 (active)
CGAAAGAAGGUGAGGGCUCTT against Ppp1r9a | -0.95
GGGCCUUUGGAUGUUGCUATT against Abcc10 | 1.24
GGUCUAUGUACUCGCCAAATT against Ptpns1 | -0.633
CCCUUGGAGGAAGCUAACUTT against Pde2a | 1.27 (active)
GCCCGGUAAAGGUAUCCAUTT against Trp53bp1 | 1.78 (active)
GGCCGACAAGCGAUCAAAATT against AU040829 | -0.237
CGAUGAAAUCAUCACUAUCTT against Cyfip1 | -0.619
GGAGAUAAAAGUUUCAUCUTT against Jmjd2b | 0.46
GGGAUUUAACAACAUGUAATT against Slc20a1 | 2.29 (active)
GCCACCUUGUUUCUCGAACTT against 1810008A18Rik | 0.925
GCAUUCAAGCAACCACGAATT against Ptdss1 | -0.153
CCAGUUACGUUAAAAGCUUTT against D1Bwg0491e | 0.00475
CGUGCAUGCAAAUUAUGUATT against 4933417O08Rik | -0.372
GGAUUUGGCCAACUCACCCTT against Acpp | 0.16 (active)
CGAACCUACAGAGCUCAUGTT against Rpl17 | -2.32
GUAUCAUACAAUGAUGUCCTT against Olfr176 | 0.628
GGUGUCUUAAAGCUGAAAUTT against E2f5 | 2.8
GGUCAUUGGUCGCUGGUCATT against Gzmm | 1.22
GGAUAAUGGUAUCUACUUCTT against Cd79b | -0.408
CCAGAGUAAGAGUAAAAGCTT against Mamdc2 | 1.32

Sequence | z-score
GGGAGAAGAAAUGGUUUAATT against B230315M08Rik | 1.54 (active)
CGGACUAAGUUUCAAAUCGTT against Pcdha2 | -0.594
GUCCAUCAGCAGCUCAAUGTT against Ifna5 | -0.126
GAUUACAGACAGUGGAAAATT against Ndufb3 | 0.951
GGAUAGUAACGGAAACUUGTT against Usp25 | 2.49
GCAAGUGGUAAUGGUGACCTT against Tex15 | -0.249
GGUGGCACUCUUUCAGAUCTT against 6030446I19Rik | 0.179
GGUUGAACCCACUCUGCAATT against Olfr1113 | -2.16
CCCGCUCAAGAUCCUGUUUTT against 2310011J03Rik | -1.85
GCAGUCUGGUUCUCUCAAATT against Cryl1 | 2.21
GGAAGUCAGACAGAUUUAATT against Prss33 | 3.17 (active)
GGUUUUAGAAGGGAAACAUTT against Ppp2r2c | -0.761
GGGAUACUGGUGCUUAACUTT against Abhd1 | 0.661
CCUUAUUGGGUCAUAAGCATT against 2210403B10Rik | 0.798
CGUAAAACUCUUAGGCAUGTT against Npm1 | 2.54 (active)
GCUGUCCACUGCUUAAAUCTT against Isyna1 | 0.392
GCGGCAUAAGUCCAAGCACTT against Crk7 | -1.76
CCAACUCUGUUACAUUAUGTT against Fshprh1 | 0.377
GGGCAUAGAGUCUCAAACUTT against Ptger1 | 0.492
GGAAAACAGCUUUGAUUGGTT against E130009J12Rik | 1.42
GGAACGAUCGAAACAAGAATT against Rarg | 3.59 (active)
GGAAGAAGAGCUCUUUAAATT against Acate2 | 0.108
CGAAGUUCAUUCCUGUCUATT against Myf6 | -0.688
CCACGUGUUUGCAUUCAAATT against Gdd1 | 0.222
